The panel holds about 83,000 compounds, 20% with a hit somewhere; the sample as a whole holds those more often.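 Plates (96-well) were seeded with cells, treated with compound at one concentration, and incubated for 48 hours before percent growth was determined.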 Calls of active or inactive are those of the source. How the source made its calls: active means growth percent below 10; inactive means the rest.
Legend:
Assay in all cases: NCI-60 one-dose screen, 48 h (100 = growth as untreated, 0 = no growth, -100 = all killed)
Details in all cases: 10 µM unless noted
[1] = tested on: DU-145 prostate
[2] = tested on: K-562 leukemia
[3] = tested on: MALME-3M melanoma
[4] = tested on: MDA-MB-231 breast
[5] = tested on: RXF 393 renal
[6] = tested on: SF-268 CNS
[7] = tested on: SF-295 CNS
[8] = tested on: SF-539 CNS
[9] = tested on: UACC-257 melanoma
[10] = tested on: M14 melanoma

Measured: growth

O=C1c2cccc3c(N4CCN(c5ccccc5)CC4)ccc(c23)C(=O)N1c1cccc(-c2nn(-c3ccccc3)cc2-c2nc3ccccc3s2)c1
inactive: [1] 108% | [2] 91.1% | [3] 88.8% | [4] 95.1% | [5] 106% | [6] 101% | [7] 103% | [8] 95.1% | [9] 113% | [10] 104%

COc1ccccc1Nc1nnc(-c2c[nH]c3ccccc23)o1
inactive: [1] 12.6% | [3] 44.1% | [6] 47.7% | [9] 44.7% | [10] 20.5%
active: [2] 7.09% | [4] 3.73% | [5] -48.2% | [7] -28.8% | [8] -40.3%

O=C(N/N=C/c1c[nH]c2ccccc12)Nc1ccc(F)c(Cl)c1
inactive: [1] 61.5% | [2] 15.4% | [3] 56.3% | [4] 61.3% | [5] 18.3% | [6] 39.7% | [7] 13.8% | [8] 27.3% | [9] 60.9% | [10] 33.7%

OCCn1cc(-c2nc3ccc4[nH]ncc4c3c3c2CCCC3)cn1
inactive: [1] 36.2% | [2] 21.4% | [3] 24.1% | [4] 54.9% | [6] 64% | [7] 60.9% | [8] 36.2% | [9] 58% | [10] 22.6%
active: [5] -12.6%

CN(C)CCCNC(=S)Nc1ccc(/C=C/c2ccc(Cl)cc2)cc1
active: [1] -61.8% | [2] 4.54% | [3] -95% | [4] -100% | [5] -25.8% | [6] 0.261% | [7] -51.7% | [8] -68.6% | [9] -79.9% | [10] -63.5%

O=C(CSc1nc2sc3c(c2c(=O)n1-c1ccc(Cl)cc1)CCCC3)NNC(=O)c1ccc(F)cc1
inactive: [1] 109% | [2] 72.3% | [3] 80.5% | [4] 28.8% | [5] 89.7% | [6] 95.9% | [7] 90.4% | [9] 106% | [10] 80.6%
active: [8] -28.4%

c1n[nH]cc1-c1nc2ccc3[nH]ncc3c2c2c1CC1(CCOCC1)CC2
active: [5] -15.8%
inactive: [1] 41.6% | [2] 39.5% | [3] 22.6% | [4] 59.4% | [6] 34.4% | [7] 65.8% | [8] 26.6% | [9] 53% | [10] 23.9%

COc1cc(C2CC(c3ccc(F)cc3)=Nc3c(N)nc(N)nc3N2)ccc1Oc1nc(Nc2ccc(F)cc2)nc(N(C)C)n1 (stereo not given)
inactive: [1] 55.8% | [2] 15.5% | [3] 52.5% | [4] 44.2% | [5] 17.2% | [6] 63.4% | [7] 40.3% | [8] 69.6% | [9] 38.7% | [10] 56.6%

O=C(O)CC1S/C(=N/N=C/c2nc3ccccc3s2)NC1=O (stereo not given)
inactive: [1] 95.8% | [2] 94.1% | [3] 107% | [4] 102% | [5] 134% | [6] 85.5% | [7] 104% | [8] 98.1% | [9] 105% | [10] 90.4%

N/C(=N\c1nc2ccccc2s1)NC(=O)Nc1ccccc1[N+](=O)[O-]
active: [1] 1.45% | [4] -1.5% | [7] 1.71% | [8] -41.1%
inactive: [2] 10.6% | [3] 44.6% | [5] 36.4% | [6] 23% | [9] 60.1% | [10] 16.3%

COC(=O)c1c(C(=O)OC)c2c3ccccc3c3ccccc3n2c1C(=O)C(C)(C)C
inactive: [1] 95.7% | [2] 47.1% | [3] 100% | [4] 73.5% | [5] 82.3% | [6] 89.3% | [7] 81.7% | [8] 83.3% | [9] 94.8% | [10] 74.3%

NC(=O)c1ccc(-c2ccc3ncnc(N4CCc5cc(F)c(Cl)cc54)c3c2)cn1
inactive: [1] 49.5% | [2] 34.7% | [3] 78.9% | [4] 49.3% | [5] 40.9% | [6] 95.6% | [7] 79.4% | [8] 63% | [9] 110% | [10] 70.2%

CCOc1ccccc1NC(=O)N/C(N)=N/c1nc2ccccc2s1
active: [1] -4% | [4] 0.962% | [7] 3.78% | [8] -27.7%
inactive: [2] 10.1% | [3] 42% | [5] 48.7% | [6] 27.3% | [9] 52.2% | [10] 13.4%

COc1cc(/C=C/C(=O)c2cnn(-c3cc(=O)[nH]c4ccc(Br)cc34)c2C)cc(OC)c1OC
active: [1] -83.4% | [2] -0.439% | [3] -42.4% | [4] -34.3% | [5] -76.2% | [6] -16.4% | [7] -61.8% | [8] -78.8% | [9] -30.3% | [10] -49.8%

COc1cc(/C=C/C(=O)c2ccc(S(=O)(=O)NCCNc3nc(N(C)C)nc(N4CCOCC4)n3)cc2)cc(OC)c1OC
active: [2] -67.8% | [4] -82% | [5] -100% | [6] -3.35% | [7] -68.1% | [8] -87.3% | [9] -26.5% | [10] -54.7%
inactive: [1] 13.8% | [3] 41.2%

COc1c(B(O)O)cc(F)cc1-c1nc2ccc3[nH]ncc3c2c2c1COCC2
active: [5] -5.84%
inactive: [1] 73.5% | [2] 63.7% | [3] 126% | [4] 33.4% | [6] 44.9% | [7] 77.2% | [8] 21.7% | [9] 97.5% | [10] 114%

Cc1nn(-c2ccccc2)c2nc(C)n(C(=O)N/N=C/c3cccc([N+](=O)[O-])c3)c(=O)c12
inactive: [1] 99.9% | [2] 62% | [4] 94.7% | [5] 115% | [6] 101% | [7] 101% | [8] 105% | [9] 78.4% | [10] 80.4%
active: [3] -10.2%

COc1ccc2ccccc2c1/C=C1\SC(=Nc2ccc(O)cc2)NC1=O
active: [2] 7.49% | [5] -1.11% | [8] -21.7% | [10] 6.7%
inactive: [1] 35.2% | [3] 30.1% | [4] 15.1% | [6] 37.9% | [7] 10.7% | [9] 37.8%

COc1ccc(-c2cc(-c3cc(C(C)C)c(O)cc3C)nn2-c2ccc(S(N)(=O)=O)cc2)cc1
active: [8] -28%
inactive: [1] 16.2% | [2] 13.6% | [3] 60.1% | [4] 27.9% | [5] 26.7% | [6] 47.2% | [7] 19.8% | [9] 60.5% | [10] 42.8%

C#CCCCNCCNc1ccnc2cc(Cl)ccc12
inactive: [1] 74.5% | [2] 19.9% | [3] 88.8% | [4] 66.3% | [5] 36.2% | [6] 87.7% | [7] 48.2% | [10] 61.3%
active: [8] -13.9% | [9] 0.503%

CCN1CCN(Cc2ccc(C(=O)Nc3cccc(Nc4ccc5c(OC)cccc5n4)c3)cc2C(F)(F)F)CC1
active: [1] -57.9% | [2] 0.423% | [3] -94.8% | [4] -94% | [5] -93.3% | [6] -19.1% | [7] -95.3% | [8] -100% | [9] -82.8% | [10] -74.8%

Cc1ccc(NC(=O)N/N=C/c2c[nH]c3ccccc23)c(C)c1
inactive: [1] 12.9% | [2] 10.5% | [3] 52.8% | [4] 21.1% | [6] 11.8% | [9] 46.5% | [10] 12.5%
active: [5] -12.3% | [7] 5.78% | [8] -5.67%

Clc1ccc2c(NCCNC34CC5CC(CC(C5)C3)C4)ccnc2c1
active: [1] -42.7% | [2] 2.05% | [3] -80.4% | [4] -72.1% | [5] -86.4% | [6] -62.2% | [7] -90.9% | [8] -89.7% | [9] -66.3% | [10] -83.5%

COC(=O)c1cc(C(=O)C(C)(C)C)n2c3ccccc3c3ccccc3c12
inactive: [1] 97.4% | [2] 77.1% | [3] 109% | [4] 79.4% | [5] 91.3% | [6] 103% | [7] 93.5% | [8] 96.7% | [9] 117% | [10] 96.7%

N/C(=N\c1nc2ccccc2s1)NC(=O)Nc1ccccc1F
active: [1] 9.55% | [5] -1.57% | [7] 2.32% | [8] -40.1%
inactive: [2] 13.1% | [3] 33.3% | [4] 19.9% | [6] 47.2% | [9] 84.5% | [10] 31.1%

C[C@@H]1[C@H]2C[C@@H](C[C@H]1NCc1nc3ccccc3n1C1CCCCCC1)C2(C)C
inactive: [1] 88.3% | [2] 24.1% | [3] 51.4% | [4] 77.8% | [5] 19% | [6] 75.6% | [7] 57.6% | [8] 77.1% | [9] 64.7% | [10] 61%

Source: PubChem BioAssay (NCI)
